AmpC detergent – inhibitors of E. coli AmpC beta-lactamase with detergent. AmpC hydrolysis of nitrocefin, absorbance 480 nm, 0.01% Triton. Potency, µM (top dose mostly 114 µM), hits mostly inhibitors. 370,000 tested, 0.041% active. AID 485294; note: nearly all actives have a fitted effect of over 25% in size
Target sequence (P00811 whole entry, looked up): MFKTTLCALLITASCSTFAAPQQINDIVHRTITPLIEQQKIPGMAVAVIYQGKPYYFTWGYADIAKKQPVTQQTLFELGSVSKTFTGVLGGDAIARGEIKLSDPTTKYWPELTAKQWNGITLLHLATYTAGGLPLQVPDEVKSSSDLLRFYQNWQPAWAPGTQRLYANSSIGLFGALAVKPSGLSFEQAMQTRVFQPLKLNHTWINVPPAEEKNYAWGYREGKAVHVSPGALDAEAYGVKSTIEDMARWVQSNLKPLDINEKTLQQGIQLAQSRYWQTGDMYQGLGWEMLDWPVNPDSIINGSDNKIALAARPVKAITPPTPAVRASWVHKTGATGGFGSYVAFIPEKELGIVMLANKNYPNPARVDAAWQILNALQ
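20 mM phosphate pH 7.0 + 0.01% (detergent screen) or 0.0001% Triton X-100; 5.3 nM AmpC reagent; cpd preinc 15 min RT; nitrocefin (800 uM stock) to start; A480 q20 s × 4 min; Activity was normalised to no-enzyme and no-compound control wells.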
Shiga inhibitor – inhibitors of Shiga toxin in Vero cells; 290,000 tested, 9.2% active; inhibition, % at 38.7 µM; Vero cells, Shiga toxin protein synthesis inhibition reporter; AID 2315; in the data active = inhibition mostly above about 28%, no sharp cut-off; inactive = mostly below about 43%
SARS PLP yeast – blocks SARS-CoV papain-like protease in a yeast assay | S. cerevisiae expressing SARS-CoV PLpro, growth rescue | Potency, µM (doses to about 32.9 µM), most hits filed as activators | 330,000 tested, 0.19% active; calls by dose curve; note: nearly all actives have a fitted effect of over 55% in size
AmpC no deterg – inhibitors of E. coli AmpC beta-lactamase without detergent. P00811. AmpC nitrocefin hydrolysis, absorbance 480 nm, 0.0001% Triton. Potency, µM (series often up to 57.1 µM), actives largely listed as inhibitors. 330,000 tested, 0.52% active; note: nearly all actives have a fitted effect of over 20% in size
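AmpC (5.3 nM in the dispensed reagent) in 20 mM phosphate pH 7.0 with 0.01% (detergent screen) or 0.0001% Triton X-100 was preincubated with compounds for 15 min at room temperature. Nitrocefin was then added from an 800 uM solution, and hydrolysis was followed at 480 nm.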
CHX counter – affects cycloheximide protein synthesis inhibition readout, counter-screen | max response, % | AID 2314 | 300,000 tested, 12% active | cell reporter, cycloheximide protein synthesis inhibition counterscreen; in the data active = max response mostly above about 13%, no sharp cut-off; inactive = mostly below about 14%; note: read at 38.3 µM for the half of the compounds with a filed dose
AMA1 RON2 block – inhibitors of Plasmodium falciparum AMA1-RON2 interaction | Potency, µM (titrated, usually from 58.2 µM), actives largely listed as inhibitors | AlphaScreen AMA1-biotinylated RON2 peptide binding | 360,000 tested, 0.2% active; note: nearly all actives have a fitted effect of over 45% in size
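AMA1 (3D7) with his tag at 25 nM final met compounds first, then biotinylated RON2 peptide at 25 nM; detection used donor plus acceptor beads, 10 µg/mL apiece, read by AlphaScreen after 30 min at room temperature.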
Numbers stand for hits; n = inactive; u = inconclusive; x = no result shown; [ ] = another dose, or the depositor's remark. Only a selection was taken, and hits are over-represented in it overall. Unless noted, calls come from the whole dose curve; as a rule, active = well fitted curve in the direction sought with a large enough effect; inconclusive = small, poorly fitted or top-dose-only effect, or another doubt; inactive = no such curve, though single readings can be large; an effect the other way counts as inactive or inconclusive.

SMILES	AmpC detergent	Shiga inhibitor	SARS PLP yeast	AmpC no deterg	CHX counter	AMA1 RON2 block
COC1=C(NCc2ccc3c(c2)OCO3)C(=O)C(OC)=C(NCc2ccc3c(c2)OCO3)C1=O	x	x	x	x	x	n
O=C(NCCc1ccc(Cl)cc1)c1cccnc1	n	n	n	n	n	n
O=c1c(Sc2ccccc2)c(C(F)(F)F)[nH]n1-c1ccccc1	n	n	n	n	n	n
O=C(Nc1ccc(N2CCCC2)cc1)c1cc2ccccc2o1	n	64.8	n	n	46.6	n
Cn1cc(SCC(=O)Nc2nc3ccccc3s2)c2ccccc21	n	n	n	n	29.0	n
O=C(COc1ccccc1[N+](=O)[O-])Nc1ccc2c(c1)OCO2	n	66	n	n	31	n
COc1ccc2nc(N(Cc3ccccc3)C(=O)CCNC(C)=O)sc2c1	n	43.9	n	n	n	n
CC(Cc1cccs1)NC(=O)Nc1cccc(Cl)c1 (stereo not given)	n	69.0	n	u	59.5	n
CCC(C)Nc1c([N+](=O)[O-])cc(C)cc1[N+](=O)[O-] (stereo not given)	n	n	n	n	n	16µM
CCN1CCN(C(=O)Nc2cc(Cl)ccc2OC)CC1	n	n	n	n	n	n
O=C(Nc1nc(-c2ccccc2)cs1)c1cccc([N+](=O)[O-])c1C(=O)O	n	n	n	n	n	n
Cc1ccc(-n2nc(C)c3c2OC(N)=C(C#N)C3c2ccncc2)cc1 (stereo not given)	n	n	n	n	n	n
Cc1ccc(-c2cnc3ccccc3n2)cc1C	n	63.3	n	n	28.4	n
N/C(=N\NC(=O)c1ccccc1)c1cc2ccccc2oc1=O	n	n	n	n	n	n
CCOc1ccc(-c2c(C#N)c(N)nc3c2c(=O)n(C)c(=O)n3C)cc1OC	n	n	n	n	n	n
CCc1ccc(NC(=O)c2n[nH]c(=O)c3ccccc23)cc1	n	79.4	n	n	36.0	n
O=C(Nc1nnc(C2CC2)s1)c1ccncc1	n	n	n	n	n	n
O=C(Cc1ccc(Br)cc1)NCc1ccccc1	u	n	n	n	19.0	n
O=[N+]([O-])c1ccccc1CSc1ccccn1	n	52.8	n	n	n	n
Cc1cc(=O)[nH]c(N=N/C(=N/Nc2ccc(O)cc2)c2ccccc2)n1	n	100.2	n	n	48.7	n
Cc1ccc(C(=O)N[C@H](C(=O)OCc2nnc(-c3ccccc3)o2)C(C)C)cc1	n	n	n	n	26	n
Brc1ccccc1/C=N/Nc1ccc2ccccc2n1	n	65	n	n	44	n
Cc1ccccc1-c1ccc(Nc2ccc(N3CCOCC3)cc2)nn1	n	n	n	n	29	u
Cc1ccsc1CNC12CC3CC(CC(C3)C1)C2	n	n	n	n	n	n
COc1ccc(N(CC(=O)Nc2ccc3c(c2)OCO3)S(=O)(=O)c2ccccc2)cc1	n	n	n	n	n	n
SMILES	AmpC detergent	Shiga inhibitor	SARS PLP yeast	AmpC no deterg	CHX counter	AMA1 RON2 block
COc1ccc(Cl)cc1NC(=O)CSc1nc(-c2ccccc2)cc(=O)[nH]1	n	n	n	n	n	n
CC1CC(C)CN(C(=O)c2ccc(-c3ccc([N+](=O)[O-])cc3)o2)C1 (stereo not given)	n	x	n	n	x	u
N/C(CSc1ccccn1)=N\OCc1c(Cl)cccc1Cl	u	44.9	n	n	n	n
CCOC(=O)c1csc(N)n1	n	80	n	n	34	n
CCn1c(C)cc2c(c1=O)C(c1ccncc1)C(C#N)=C(N)O2 (stereo not given)	n	n	n	n	n	n
COc1ccc(-c2noc(N3CCC(C(=O)NC(C)c4ccccc4)CC3)n2)cc1 (stereo not given)	u	n	n	n	n	n
Cc1ccc(NC(=O)COC(=O)c2ccc([N+](=O)[O-])o2)cc1S(=O)(=O)N1CCCCCC1	n	59	n	n	28	n
N#CC1=C2SC=C(c3ccc(Br)cc3)N2CCCC1=O	n	118	n	n	44	n
N#C/C(C(=O)c1ccccc1)=C1/CCCN1	n	n	n	n	n	n
O=C(O)C1CCC(c2ccc(-c3ccccc3)cc2)CC1 (stereo not given)	n	116.4	n	n	73.0	n
Cc1ccc(C(=O)NCCc2c[nH]c3ccccc23)s1	n	85.4	n	n	51.7	n
O=C(Nc1cc(Cl)ccc1F)c1ccc(-n2cncn2)c([N+](=O)[O-])c1	u	x	n	n	x	n
Cn1c(=O)[nH]c(=O)c2c1nc(Br)n2CCC(=O)c1ccccc1	n	n	u	n	n	n
CC1Cc2cc(/C(O)=C3/C(=O)C(=O)N(CCN4CCOCC4)C3c3cccc(Cl)c3)ccc2O1 (stereo not given)	n	n	n	n	n	n
COc1ccc(C(CC(=O)Nc2nccs2)n2cccc2)cc1 (stereo not given)	n	150.2	n	n	30.8	n
Cc1ccnc(N(C(=O)c2cccs2)C(=O)c2cccs2)c1	u	71.4	n	n	41.6	n
Cc1cccc(NC(=O)CSc2nnc(-c3ccco3)c(-c3ccco3)n2)c1	n	n	n	16µM	n	u
Cc1ccc(NC(=O)CNCc2cccs2)cc1Br	n	52	n	n	26	n
Cc1cc(C(=O)COC(=O)c2ccc3c(c2)OCO3)c(C)n1Cc1cccs1	u	127.9	n	n	54.2	n
Cc1cccc(NC(=S)NN2CCOCC2)c1C	n	n	n	n	n	n
Cc1cc(C)n2nc(C(=O)Nc3nnc(C4CC4)s3)nc2n1	u	n	n	n	n	n
Cc1cccc(NC(=O)CSc2nnc(-c3ccco3)c(-c3ccco3)n2)c1C	n	n	n	u	n	u
Cc1cc(C(=O)N/N=C/c2ccc3c(c2)OCO3)c(C)o1	n	54.8	n	n	42.3	n
Cc1cc(C)nc(SCC(=O)n2c3c(c4ccccc42)CCCC3)n1	n	n	n	n	n	n
O=C(CNC(=O)c1ccccc1)OCC(=O)c1ccc(Cl)s1	n	x	n	n	x	n
SMILES	AmpC detergent	Shiga inhibitor	SARS PLP yeast	AmpC no deterg	CHX counter	AMA1 RON2 block
Cc1onc(-c2ccccc2)c1C(=O)OCCOc1ccccc1F	n	n	n	n	34	n
Cc1cc(S(=O)(=O)NC2CCCCC2)ccc1OCC(=O)N1CCOCC1	n	n	n	n	n	n
Cc1cc(C)cc(C(=O)Nc2ccc(N3CCCC3)cc2)c1	n	72	n	n[2.29 µM]	50	n
Cc1cc(SCc2ccc(Cl)cc2)nc(=O)[nH]1	n	n	n	n	15.8	n
CCOc1ccsc1C(=O)OC	n	n	n	n	n	n
Cc1ccc(N2CCN(/N=C/c3ccccc3)CC2)cc1	n	n	n	n	n	n
CC(C)C(=O)Nc1nc(-c2ccc([N+](=O)[O-])cc2)cs1	n	n	n	n	n	n
CC(c1nc2ccccc2c(=O)[nH]1)N1CCN(S(=O)(=O)c2ccc(F)c(Cl)c2)CC1 (stereo not given)	x	x	x	x	x	n

Screening data as filed in PubChem BioAssay.
